This is an account of results in PubChem BioAssay.

Activity calls are given as the source filed them.

For one test, the target named is Albumin (Bos taurus) (UniProt P02769). The test can be described thus: compounds binding labelled BSA control protein – biochemical, small-molecule microarray, Alexa647 label, 635/667 nm fluorescence, artefact control for SMM control protein annotation, profiling panel (AID 1118).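 Note: score merges 667 nm emission intensity and signal-to-noise per printed compound spot.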 To be noted: BSA-A647 binding, fluorescence 635 nm, higher = more signal.
Albumin (Bos taurus), sequence (P02769 whole entry, looked up): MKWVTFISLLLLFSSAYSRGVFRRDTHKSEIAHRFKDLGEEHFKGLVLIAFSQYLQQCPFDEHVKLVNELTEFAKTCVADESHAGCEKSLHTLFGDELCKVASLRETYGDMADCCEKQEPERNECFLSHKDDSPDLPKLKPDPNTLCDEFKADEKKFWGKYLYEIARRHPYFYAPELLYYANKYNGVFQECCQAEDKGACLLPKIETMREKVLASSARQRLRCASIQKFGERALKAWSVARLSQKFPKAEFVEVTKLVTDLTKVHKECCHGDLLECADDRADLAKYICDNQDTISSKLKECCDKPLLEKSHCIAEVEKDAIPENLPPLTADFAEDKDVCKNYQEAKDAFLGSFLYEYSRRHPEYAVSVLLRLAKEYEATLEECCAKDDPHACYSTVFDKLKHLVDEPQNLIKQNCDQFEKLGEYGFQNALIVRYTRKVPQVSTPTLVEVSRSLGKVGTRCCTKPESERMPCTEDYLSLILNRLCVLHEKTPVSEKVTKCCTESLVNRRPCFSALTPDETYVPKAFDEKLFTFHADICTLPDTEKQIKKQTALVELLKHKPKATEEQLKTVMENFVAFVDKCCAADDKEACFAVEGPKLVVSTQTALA
Test [1] can be described thus: probe aXIP binding to arrayed compounds – biochemical, NeuroSMM set, 635/667 nm fluorescence, primary screen (AID 1119).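 Note: probe is the protein aXip251-270 applied at 1 µg/mL to compound-printed slides; binding of probe to printed compounds measured as 667 nm fluorescence plus signal to noise.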 To be noted: small-molecule microarray, higher = more signal, called active from +8 up or from −8 down.
Test [2] can be described thus: probe aNOTCH3 binding on compound microarray – biochemical, small-molecule microarray, 635/667 nm fluorescence, primary screen (AID 1120).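 Note: probe is a biotin-tagged antibody raised against NOTCH3 rather than NOTCH3 protein; score merges spot fluorescence near 667 nm with spot signal to noise.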 The note with it: higher = more signal.
The nature of test [3]: probe aNOTCH2 binding on compound microarray – biochemical, small-molecule microarray, 635/667 nm fluorescence, primary screen (AID 1121).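 Note: score merges feature fluorescence read at 667 nm with its signal to noise.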 The note with it: higher = more signal.
Test [4] has as its target Carbonic anhydrase 2 (Homo sapiens) (UniProt P00918). The experiment in a line: compounds binding carbonic anhydrase 2 – biochemical, small-molecule microarray, Alexa647-labelled CAII, profiling panel (AID 1122). The note with it: CAII-A647 binding fluorescence, higher = more signal.
Test [5] is described as follows: COS7 lysate on small-molecule microarray, probe aHis, 635 nm (AID 1123).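 Note: z-score combines 667nm fluorescence intensity with signal-to-noise per printed compound spot.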 To be noted: COS7 cell lysate, fluorescence, higher = more signal.
Test [6] is described as follows: probe aLAP1 signal on lysate-treated microarray – cell lysate, small-molecule microarray, COS7 lysate, primary screen (AID 1124).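 Note: lysate comes from COS7 cells expressing LAP1 and is applied at 0.3 µg/mL; score merges spot fluorescence near 667 nm with signal-to-noise over triplicate slides.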 To be noted: probe aLAP1, fluorescence, higher = more signal.
The test system of another test is Sam68 (KHDRBS1). The test can be described thus: compounds binding KHDRBS1 protein – biochemical, small-molecule microarray, 635 nm fluorescence, primary screen (AID 1125).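 Note: score merges 667 nm channel intensity with signal to noise over triplicate slides.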 To be noted: higher = more signal.
For test [7], the system named is Chordin-like protein 2 (CHRDL2). The experiment in a line: compounds binding chordin-like 2 – biochemical, small-molecule microarray, 635 nm fluorescence, primary screen (AID 1126).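 Note: printed compound slides probed with Chrdl2 protein at 4 µg/mL for 1 h at 4 C; score merges 667 nm emission intensity with signal to noise over three replicate slides.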 To be noted: fluorescence 635 nm, higher = more signal.
Test [8] addresses Concanavalin-A (Canavalia ensiformis) (UniProt P02866). The test can be described thus: compounds binding concanavalin A lectin – biochemical, small-molecule microarray, Alexa647 label, 635 nm, artefact control for SMM control protein annotation, primary screen (AID 1127).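 Note: z combines 667 nm emission intensity with signal-to-noise across three replicate slides.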 To be noted: ConA-A647 binding fluorescence, higher = more signal.
Test [9] can be described thus: compounds binding Alexa647 anti-His antibody – biochemical, small-molecule microarray, 635 nm fluorescence, artefact control for SMM control protein annotation, primary screen (AID 1128).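 Note: score merges feature fluorescence with signal-to-noise for each printed compound spot.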 To be noted: higher = more signal.
Test [10] deals with Human papillomavirus type 1a E7 protein (residues 1-88). The experiment in a line: HPV1a E7 small-molecule binders, primary screen, biochemical, small-molecule microarray, residues 1-88, 635 nm (AID 1129). To be noted: small-molecule microarray binding, fluorescence 635 nm; higher = more signal.
Test [11] concerns the target Focal adhesion kinase 1 (Homo sapiens) (UniProt Q05397). The experiment in a line: PTK2 protein binding on printed compound slides – biochemical, small-molecule microarray, 635/667 nm fluorescence, BSA, DTT, primary screen (AID 1130).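 Note: composite of spot emission at 667 nm and signal to noise over triplicate slides.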 To be noted: 635 nm fluorescence, higher = more signal.
Test [12] has as its system Fibrinogen (Alexa647-labelled). The test can be described thus: Alexa647-fibrinogen binding to printed small molecules – biochemical, small-molecule microarray, 635/667 nm fluorescence, artefact control for SMM control-protein annotation, profiling panel (AID 1131).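 Note: z-score merges 667 nm fluorescence with per-spot signal-to-noise over triplicate slides.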 The note with it: fibrinogen-A647 binding fluorescence, higher = more signal.
The target in test [13] is Follistatin (Homo sapiens) (UniProt P19883). The experiment in a line: FST protein binding to printed compounds – biochemical, small-molecule microarray, 635/667 nm fluorescence, primary screen (AID 1132). The note with it: 635 nm fluorescence, higher = more signal.
Follistatin (Homo sapiens), sequence (P19883 whole entry, looked up): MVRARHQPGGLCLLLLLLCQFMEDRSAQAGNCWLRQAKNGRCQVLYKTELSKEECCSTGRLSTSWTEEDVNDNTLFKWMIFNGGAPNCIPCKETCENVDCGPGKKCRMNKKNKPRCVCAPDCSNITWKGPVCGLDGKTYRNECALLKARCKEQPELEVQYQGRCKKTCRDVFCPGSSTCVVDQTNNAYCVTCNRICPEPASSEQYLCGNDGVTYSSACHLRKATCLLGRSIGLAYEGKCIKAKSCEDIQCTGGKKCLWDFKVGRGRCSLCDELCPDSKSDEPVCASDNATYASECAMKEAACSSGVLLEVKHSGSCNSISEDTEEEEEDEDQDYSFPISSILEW
In test [14] the target is Fibroblast growth factor 2 (Homo sapiens) (UniProt P09038). The experiment in a line: basic fibroblast growth factor binding to printed compounds – biochemical, small-molecule microarray, 635/667 nm fluorescence, primary screen (AID 1133). To be noted: FGF2, fluorescence 635/667, higher = more signal.
Fibroblast growth factor 2 (Homo sapiens), sequence (P09038 whole entry, looked up): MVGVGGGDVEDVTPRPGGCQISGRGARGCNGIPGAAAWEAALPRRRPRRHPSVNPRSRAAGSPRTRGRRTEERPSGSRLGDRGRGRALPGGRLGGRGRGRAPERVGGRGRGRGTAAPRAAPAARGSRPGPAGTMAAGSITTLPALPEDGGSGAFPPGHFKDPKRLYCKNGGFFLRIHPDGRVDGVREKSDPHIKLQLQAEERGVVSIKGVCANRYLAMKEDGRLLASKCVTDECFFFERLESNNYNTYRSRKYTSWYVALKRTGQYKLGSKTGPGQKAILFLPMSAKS
A short description of test [15]: JC-1 mitochondrial potential readout, lung cancer cells – cell-based, A549, JC-1 fluorescence, basal, 24 h, 100 nL, profiling panel (AID 1138).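 Note: A549 lung adenocarcinoma cells under basal conditions with no added stimulus; test concentration not given here.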 To be noted: higher = more signal.
Another test relates to Lefty1. The experiment in a line: Lefty1 protein binding to printed compounds – biochemical, small-molecule microarray, 635/667 nm fluorescence, primary screen (AID 1139). To be noted: fluorescence 635/667, higher = more signal.
Test [16] deals with wheat germ agglutinin (Triticum aestivum), Alexa647-labelled. The test can be described thus: Alexa647-WGA lectin binding to printed small molecules – biochemical, small-molecule microarray, 635/667 nm fluorescence, artefact control for SMM control-protein annotation, profiling panel (AID 1140).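 Note: score merges 667 nm feature emission with signal to noise over triplicate slides.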 To be noted: WGA-A647 binding, 635 nm fluorescence, higher = more signal.
The target of test [17] is Luciferin 4-monooxygenase (Photinus pyralis) (UniProt P08659). The experiment in a line: inhibition of purified Photinus pyralis luciferase – biochemical, luminescence, purified enzyme, 2006 set, primary screen (AID 1141).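 Note: cell-free assay with purified firefly luciferase at 100 ng per well in PBS; test concentration not given here.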 To be noted: purified firefly luciferase, SteadyGlo luminescence, 30 min; higher = more signal, called active from +8 up or from −8 down.
Luciferin 4-monooxygenase (Photinus pyralis), sequence (P08659 whole entry, looked up): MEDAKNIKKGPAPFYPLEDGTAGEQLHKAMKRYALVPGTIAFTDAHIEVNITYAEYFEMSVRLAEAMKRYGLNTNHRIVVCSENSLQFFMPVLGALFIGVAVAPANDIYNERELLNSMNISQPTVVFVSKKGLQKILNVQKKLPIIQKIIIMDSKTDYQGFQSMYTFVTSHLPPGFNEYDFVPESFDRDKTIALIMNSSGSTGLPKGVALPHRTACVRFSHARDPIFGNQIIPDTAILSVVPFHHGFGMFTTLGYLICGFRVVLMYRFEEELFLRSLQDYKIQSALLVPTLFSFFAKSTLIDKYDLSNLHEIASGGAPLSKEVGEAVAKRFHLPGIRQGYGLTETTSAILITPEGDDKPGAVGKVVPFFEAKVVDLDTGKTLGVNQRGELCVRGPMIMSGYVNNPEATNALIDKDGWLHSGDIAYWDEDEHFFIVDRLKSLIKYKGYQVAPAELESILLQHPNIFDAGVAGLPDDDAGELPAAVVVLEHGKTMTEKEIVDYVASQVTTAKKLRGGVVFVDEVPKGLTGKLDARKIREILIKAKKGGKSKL

Focal adhesion kinase 1 (Homo sapiens), sequence (Q05397 whole entry, looked up): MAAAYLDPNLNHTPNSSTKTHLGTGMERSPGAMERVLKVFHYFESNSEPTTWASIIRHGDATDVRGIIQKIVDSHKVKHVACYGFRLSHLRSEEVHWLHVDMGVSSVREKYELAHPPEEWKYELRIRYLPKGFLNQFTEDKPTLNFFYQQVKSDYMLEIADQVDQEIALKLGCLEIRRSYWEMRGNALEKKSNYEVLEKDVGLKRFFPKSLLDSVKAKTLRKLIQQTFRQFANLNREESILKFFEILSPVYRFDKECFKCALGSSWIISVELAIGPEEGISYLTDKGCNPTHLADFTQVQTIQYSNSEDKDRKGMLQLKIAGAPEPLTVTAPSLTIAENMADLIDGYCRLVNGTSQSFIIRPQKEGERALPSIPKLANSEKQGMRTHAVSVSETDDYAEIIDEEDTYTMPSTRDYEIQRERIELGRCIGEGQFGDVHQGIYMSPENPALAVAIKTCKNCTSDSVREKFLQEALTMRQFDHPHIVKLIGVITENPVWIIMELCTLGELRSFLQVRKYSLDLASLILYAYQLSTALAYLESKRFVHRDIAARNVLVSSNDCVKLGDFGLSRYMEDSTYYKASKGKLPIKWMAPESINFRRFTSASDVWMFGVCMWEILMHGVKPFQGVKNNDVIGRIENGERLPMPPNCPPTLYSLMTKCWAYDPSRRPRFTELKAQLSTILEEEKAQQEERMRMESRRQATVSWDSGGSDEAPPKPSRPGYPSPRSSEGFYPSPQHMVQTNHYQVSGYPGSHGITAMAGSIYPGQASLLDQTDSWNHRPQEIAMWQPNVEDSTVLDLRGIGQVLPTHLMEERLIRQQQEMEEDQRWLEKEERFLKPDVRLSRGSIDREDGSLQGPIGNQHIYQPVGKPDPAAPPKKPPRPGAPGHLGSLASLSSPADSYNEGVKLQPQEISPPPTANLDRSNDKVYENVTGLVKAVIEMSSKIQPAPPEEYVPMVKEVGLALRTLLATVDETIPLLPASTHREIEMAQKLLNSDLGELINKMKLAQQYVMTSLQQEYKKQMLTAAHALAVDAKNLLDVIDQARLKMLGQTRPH
Concanavalin-A (Canavalia ensiformis), sequence (P02866 whole entry, looked up): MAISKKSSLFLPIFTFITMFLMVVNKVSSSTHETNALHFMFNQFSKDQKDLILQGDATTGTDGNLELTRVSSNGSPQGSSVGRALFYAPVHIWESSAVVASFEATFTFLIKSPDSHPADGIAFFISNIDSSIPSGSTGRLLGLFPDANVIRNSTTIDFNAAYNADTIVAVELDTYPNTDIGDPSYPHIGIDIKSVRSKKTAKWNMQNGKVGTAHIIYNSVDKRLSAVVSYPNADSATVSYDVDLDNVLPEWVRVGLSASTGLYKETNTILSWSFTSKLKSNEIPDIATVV

For `COc1ccc([Si](C)(C)[C@H]2[C@H](CC(=O)N3CCC[C@H]3CO)O[C@@]3(C(=O)N(C)c4ccccc43)[C@@H]2C)cc1`, the composite z-score in the test with Albumin (Bos taurus) was 0.728; in test [2], 0.103; in test [3], -0.103; in test [4] it was 0.487; in test [5], 0.459; in test [6], 0.378. Further, the composite z-score with Sam68 (KHDRBS1) is 0.646; in [7] it was 0.808; in test [8], 0.119; in test [9], 1.86; in test [10], 0.0098; in [11] it was -0.0086. Moreover, the composite z-score was found to be 0.509 in test [12]; 1.53 in test [13]; 0.798 in test [14]; 1.16 with Lefty1; 0.051 in [16]. In [1], the composite Z-score was 1.38 (inactive). Besides, the z-score in test [15] is -0.151; in test [17] it was 0.229 (inactive).

On to `COc1cc2c(cc1OC)CN(C(=O)[C@@H]1[C@H]3C(=O)O[C@H](c4ccccc4)[C@H](c4ccccc4)N3[C@H](c3ccc(O)cc3)[C@@]13C(=O)Nc1ccc(C#CC4=CCCCC4)cc13)CC2`, for which the composite z-score with Albumin (Bos taurus) was 0.833; in test [2] it was 0.0522; in test [3], -0.0142; in [4], 0.5; in [5], 1.49; in test [6], 0.453. Moreover, the composite z-score with Sam68 (KHDRBS1) is 1.3; in [7], 0.153; in test [8], 1.1; in test [9], 1.76; in test [10], 1.19; in test [11], 0.453. For the same compound, the composite z-score in test [12] is 0.863; in test [13] it was 1.08; in test [14], 0.493; with Lefty1, 1.46; in test [16], 1.06. In addition, the composite Z-score in [1] was -0.0662 (inactive). For the same compound, the z-score in [15] is -0.637; in test [17], -1.33 (inactive).

On to `C=CC[C@@]1(C(=O)NCCCOC)N=C(c2ccc(OCCCO)cc2)O[C@@H]1c1ccccc1CN=[N+]=[N-]`, for which the composite z-score with Albumin (Bos taurus) was 0.829; in test [2], 0.518; in test [3] it was -0.108; in test [4], 0.596; in test [5], 2.61; in test [6], 0.159. Also, the composite z-score stood at 1.29 in the test on Sam68 (KHDRBS1); 0.0984 in [7]; 1.08 in test [8]; 2.86 in test [9]; 1.21 in [10]; 0.117 in test [11]. Also, the composite z-score in [12] stood at 1.01; in test [13], 1.15; in test [14], 0.312; in the test on Lefty1, 0.309; in [16], 0.719. In addition, the composite Z-score in [1] was 0.202 (inactive). The values for the z-score in test [15] and in test [17] were 1.7 and 0.645 (inactive), respectively.

`[N-]=[N+]=NCc1ccccc1[C@H]1OC(c2ccc(OCCCO)cc2)=N[C@@]1(Cc1ccccc1N=[N+]=[N-])C(=O)N1CCOCC1`: the composite z-score with Albumin (Bos taurus) is 0.939; in test [2], 0.0159; in test [3], -0.0895; in test [4] it was 0.676; in test [5], 2.57; in [6], -0.14. Moreover, the composite z-score in the test on Sam68 (KHDRBS1) was 1.3; in [7], -0.596; in test [8], 1.14; in test [9], 0.574; in test [10] it was 1.21; in test [11], 0.993. For the same compound, the composite z-score in test [12] is 1.04; in test [13], 0.526; in [14] it was -0.335; in the test with Lefty1 it was 0.0349; in [16], 1.07. In [1], the composite Z-score is 0.594 (inactive). The z-score is 0.704 in [15] and -2.44 (inactive) in test [17].

As to `Cc1c(NC(=O)/C(C#N)=C/C=C/c2ccc([N+](=O)[O-])cc2)c(=O)n(-c2ccccc2)n1C`, the composite z-score with Albumin (Bos taurus) came out at 0.974; in [2], 0.144; in test [3], 0.0966; in test [4], 0.584; in [5] it was 2.23; in test [6] it was 0.82. The composite z-score with Sam68 (KHDRBS1) is 1.3; in test [7], 0.0495; in [8] it was 1.04; in test [9] it was 2.04; in test [10], 1.18; in test [11], -0.0384. For the same compound, the composite z-score in test [12] was determined as 1.02; in test [13], 1.06; in test [14], 1.11; with Lefty1 it was 0.78; in test [16] it was 0.685. The composite Z-score in [1] was 0.947 (inactive). Further, the results for the z-score in test [15] and in test [17] were 0.138 and -4.99 (inactive), respectively.
